For ten compounds, Percent Effect results are on record in ChEMBL document CHEMBL3988442, “University of Dundee, Small-Polar-MMV Screening Library” (2021).

Design in all cases: scale not given: direction of the effect not stated beside the values
Assay [1] has as its target Protein translocase subunit SecA (Escherichia coli (strain K12)) (UniProt P10408). The experiment in a line: Assay to Identify E. coli SecA ATPase Inhibitors. The assay is classed as functional. The settings on record: 30 µM.
Assay [2] addresses T1, Ubiquitin-activating enzyme e1, putative (Leishmania donovani (strain BPK282A1)) (UniProt E9BSI1).
T1 sequence (whole entry): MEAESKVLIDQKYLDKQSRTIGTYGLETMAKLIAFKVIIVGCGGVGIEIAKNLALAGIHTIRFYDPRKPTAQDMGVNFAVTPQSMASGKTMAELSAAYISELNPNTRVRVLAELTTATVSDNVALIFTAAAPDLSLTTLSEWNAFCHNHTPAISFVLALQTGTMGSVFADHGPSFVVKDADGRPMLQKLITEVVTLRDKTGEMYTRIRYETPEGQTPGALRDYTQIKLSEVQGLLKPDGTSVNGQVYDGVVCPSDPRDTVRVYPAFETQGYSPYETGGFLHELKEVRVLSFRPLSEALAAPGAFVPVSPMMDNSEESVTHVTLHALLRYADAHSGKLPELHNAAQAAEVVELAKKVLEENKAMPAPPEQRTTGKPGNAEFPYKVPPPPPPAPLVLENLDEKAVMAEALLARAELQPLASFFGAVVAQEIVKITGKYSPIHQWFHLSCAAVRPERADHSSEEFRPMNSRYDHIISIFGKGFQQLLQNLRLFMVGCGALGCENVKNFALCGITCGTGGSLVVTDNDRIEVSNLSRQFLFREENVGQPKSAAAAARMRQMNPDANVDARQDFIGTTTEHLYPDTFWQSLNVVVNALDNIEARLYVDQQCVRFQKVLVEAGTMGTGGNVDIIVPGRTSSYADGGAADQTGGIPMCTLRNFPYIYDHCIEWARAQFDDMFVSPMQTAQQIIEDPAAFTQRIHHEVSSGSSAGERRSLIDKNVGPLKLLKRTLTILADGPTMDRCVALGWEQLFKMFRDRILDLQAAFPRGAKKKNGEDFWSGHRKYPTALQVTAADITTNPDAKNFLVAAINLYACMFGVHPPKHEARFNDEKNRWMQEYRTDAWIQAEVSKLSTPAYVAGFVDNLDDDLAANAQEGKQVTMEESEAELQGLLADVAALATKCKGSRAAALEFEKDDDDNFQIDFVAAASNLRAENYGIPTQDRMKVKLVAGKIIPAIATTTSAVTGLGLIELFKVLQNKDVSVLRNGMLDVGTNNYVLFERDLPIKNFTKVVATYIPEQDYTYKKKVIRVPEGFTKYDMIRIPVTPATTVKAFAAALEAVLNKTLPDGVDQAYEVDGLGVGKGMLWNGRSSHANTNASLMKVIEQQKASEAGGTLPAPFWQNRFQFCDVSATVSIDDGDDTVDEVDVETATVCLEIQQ
Put plainly: Leishmania donovani Ubiquitin Activating Enzyme (LdE1). The settings on record: 30 µM. Format: functional.

The target of assay [3] is Sialic acid-binding Ig-like lectin 9 (Homo sapiens) (UniProt Q9Y336). The experiment in a line: Hs-Siglec9 ALPHAscreen SOP 20170721. The settings on record: 10 µM. In general terms: In Alpha technology, singlet oxygen from a donor bead excites a nearby acceptor bead.
The test system of the next assay is Trypanosoma cruzi. Put plainly: Trypanosoma cruzi phosphomannomutase and mannose-1-phosphate guanylyltransferase assay. Format: functional. The settings on record: 10 µM.
Assay [4] has as its target T2, Arginase-2, mitochondrial (Homo sapiens) (UniProt P78540).
T2 sequence (whole entry): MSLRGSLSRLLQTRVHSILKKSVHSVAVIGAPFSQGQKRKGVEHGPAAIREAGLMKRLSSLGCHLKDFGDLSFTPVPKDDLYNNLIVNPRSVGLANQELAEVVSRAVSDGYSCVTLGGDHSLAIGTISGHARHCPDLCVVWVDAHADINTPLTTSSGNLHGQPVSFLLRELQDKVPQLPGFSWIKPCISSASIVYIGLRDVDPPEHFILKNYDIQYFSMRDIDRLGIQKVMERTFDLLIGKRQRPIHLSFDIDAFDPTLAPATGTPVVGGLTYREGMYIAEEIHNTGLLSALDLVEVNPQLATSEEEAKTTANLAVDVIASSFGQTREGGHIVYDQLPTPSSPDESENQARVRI
The experiment in a line: in vitro enzyme assay to detect the production of urea directly proportional to the activity of Arginase II. Further: in the data most compounds retested in dose-response had high values. The settings on record: 33.3 µM. Format: functional.

For assay [5], the target named is T3, Proteasome subunit beta (Trypanosoma cruzi) (UniProt O96673).
T3 sequence (whole entry): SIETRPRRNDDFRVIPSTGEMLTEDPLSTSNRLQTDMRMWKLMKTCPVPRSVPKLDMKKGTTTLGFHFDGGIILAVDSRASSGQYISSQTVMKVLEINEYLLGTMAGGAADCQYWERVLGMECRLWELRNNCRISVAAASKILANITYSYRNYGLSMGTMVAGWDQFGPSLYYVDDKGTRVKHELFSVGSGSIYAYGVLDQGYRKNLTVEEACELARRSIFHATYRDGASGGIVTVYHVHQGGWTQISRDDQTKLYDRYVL
The experiment in a line: Trypanosoma cruzi proteasome chymotrypsin-like activity (TcProtChymo) assay. Further: in the data most compounds retested in dose-response had high values. Format: functional. The following applies: 9.37 µM.

The species named for the next assay is Homo sapiens. The experiment in a line: To identify inhibition of the IFN signalling (Jak-Stat) pathway via expression of an eGFP reporter gene under the control of an IFN-stimulated response element (ISRE) containing MxA promoter. The assay is classed as functional. The following applies: 30 µM. (In general: Reporter assays use an easily measured gene product as a stand-in for the process of interest.)

In assay [6] the target is T4, Tyrosyl-tRNA synthetase, putative (Trypanosoma cruzi (strain CL Brener)) (UniProt Q4DSP6).
T4 sequence (whole entry): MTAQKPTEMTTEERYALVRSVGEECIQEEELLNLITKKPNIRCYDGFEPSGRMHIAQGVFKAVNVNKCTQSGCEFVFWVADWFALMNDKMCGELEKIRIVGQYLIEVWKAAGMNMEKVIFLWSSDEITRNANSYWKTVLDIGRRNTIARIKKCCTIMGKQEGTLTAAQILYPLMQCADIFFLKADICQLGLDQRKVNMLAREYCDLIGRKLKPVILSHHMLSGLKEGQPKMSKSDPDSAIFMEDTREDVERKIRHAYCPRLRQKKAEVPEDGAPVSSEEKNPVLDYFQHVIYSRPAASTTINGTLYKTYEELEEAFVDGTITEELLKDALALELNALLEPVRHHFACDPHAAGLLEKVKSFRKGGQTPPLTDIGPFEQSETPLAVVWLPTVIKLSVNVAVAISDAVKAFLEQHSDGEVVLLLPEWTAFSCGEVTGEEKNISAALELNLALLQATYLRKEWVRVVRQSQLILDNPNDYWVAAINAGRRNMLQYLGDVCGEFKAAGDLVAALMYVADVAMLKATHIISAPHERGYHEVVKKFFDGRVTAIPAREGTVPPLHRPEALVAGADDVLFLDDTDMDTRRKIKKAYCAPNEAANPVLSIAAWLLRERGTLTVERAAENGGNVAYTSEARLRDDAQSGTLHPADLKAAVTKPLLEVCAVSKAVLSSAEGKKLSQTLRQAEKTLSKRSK
The experiment in a line: Trypanosoma cruzi tyrosyl tRNA synthetase (TcYRS) _High Tyrosine SOP. Further: in the data most compounds retested in dose-response had high values. Format: functional. The settings on record: 30 µM.

Assay [7] concerns the target T4, Tyrosyl-tRNA synthetase, putative (Trypanosoma cruzi (strain CL Brener)). Put plainly: Trypanosoma cruzi tyrosyl tRNA synthetase (TcYRS) SOP. The assay is classed as functional. The following applies: 30 µM.
Assay [8] has as its target Chromo domain-containing protein 1 (Saccharomyces cerevisiae (strain ATCC 204508 / S288c) (Baker's yeast)) (UniProt P32657). Put plainly: ScCHD-1 Enzyme Inhibition Assay. Further: in the data most compounds retested in dose-response had high values. Format: functional. The following applies: 30 µM.

For some of these results: Entries with a potency or affinity are not part of this list.

Sialic acid-binding Ig-like lectin 9 (Homo sapiens), sequence (Q9Y336 whole entry): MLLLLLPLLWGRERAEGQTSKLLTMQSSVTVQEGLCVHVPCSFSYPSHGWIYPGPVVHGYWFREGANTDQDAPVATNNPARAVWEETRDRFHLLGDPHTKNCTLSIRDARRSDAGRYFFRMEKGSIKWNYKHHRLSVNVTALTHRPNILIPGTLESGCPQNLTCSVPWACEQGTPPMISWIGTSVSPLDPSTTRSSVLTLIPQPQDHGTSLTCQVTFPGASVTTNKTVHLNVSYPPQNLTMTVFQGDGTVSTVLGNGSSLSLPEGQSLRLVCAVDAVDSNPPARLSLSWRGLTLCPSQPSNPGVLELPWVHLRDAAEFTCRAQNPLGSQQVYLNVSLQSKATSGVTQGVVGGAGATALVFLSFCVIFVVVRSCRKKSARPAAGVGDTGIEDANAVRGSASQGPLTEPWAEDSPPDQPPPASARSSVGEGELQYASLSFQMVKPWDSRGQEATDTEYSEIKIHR
Protein translocase subunit SecA (Escherichia coli (strain K12)), sequence (P10408 whole entry): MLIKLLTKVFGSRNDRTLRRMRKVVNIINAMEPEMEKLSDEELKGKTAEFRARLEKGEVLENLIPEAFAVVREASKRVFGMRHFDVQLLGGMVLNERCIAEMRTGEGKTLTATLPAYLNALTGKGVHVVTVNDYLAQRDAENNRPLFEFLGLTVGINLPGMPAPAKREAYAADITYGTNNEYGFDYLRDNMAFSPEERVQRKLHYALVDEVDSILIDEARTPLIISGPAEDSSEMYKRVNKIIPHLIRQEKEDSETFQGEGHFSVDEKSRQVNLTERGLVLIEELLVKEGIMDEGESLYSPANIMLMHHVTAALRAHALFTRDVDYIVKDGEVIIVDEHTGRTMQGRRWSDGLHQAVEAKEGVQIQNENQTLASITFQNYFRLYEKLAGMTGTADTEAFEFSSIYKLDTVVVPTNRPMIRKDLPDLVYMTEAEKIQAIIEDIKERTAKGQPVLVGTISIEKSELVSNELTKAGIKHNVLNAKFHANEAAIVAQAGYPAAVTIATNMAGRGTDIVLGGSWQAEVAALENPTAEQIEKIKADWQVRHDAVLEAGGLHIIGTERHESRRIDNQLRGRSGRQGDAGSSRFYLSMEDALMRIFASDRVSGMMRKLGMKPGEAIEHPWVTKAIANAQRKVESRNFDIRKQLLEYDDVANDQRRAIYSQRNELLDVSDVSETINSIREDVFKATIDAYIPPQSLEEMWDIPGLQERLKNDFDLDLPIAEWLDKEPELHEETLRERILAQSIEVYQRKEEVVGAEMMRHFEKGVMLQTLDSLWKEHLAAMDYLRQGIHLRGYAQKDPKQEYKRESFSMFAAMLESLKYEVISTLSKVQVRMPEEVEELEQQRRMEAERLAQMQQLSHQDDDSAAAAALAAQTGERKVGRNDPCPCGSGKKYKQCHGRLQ
Chromo domain-containing protein 1 (Saccharomyces cerevisiae (strain ATCC 204508 / S288c) (Baker's yeast)), sequence (P32657 whole entry, the tested form may be a part): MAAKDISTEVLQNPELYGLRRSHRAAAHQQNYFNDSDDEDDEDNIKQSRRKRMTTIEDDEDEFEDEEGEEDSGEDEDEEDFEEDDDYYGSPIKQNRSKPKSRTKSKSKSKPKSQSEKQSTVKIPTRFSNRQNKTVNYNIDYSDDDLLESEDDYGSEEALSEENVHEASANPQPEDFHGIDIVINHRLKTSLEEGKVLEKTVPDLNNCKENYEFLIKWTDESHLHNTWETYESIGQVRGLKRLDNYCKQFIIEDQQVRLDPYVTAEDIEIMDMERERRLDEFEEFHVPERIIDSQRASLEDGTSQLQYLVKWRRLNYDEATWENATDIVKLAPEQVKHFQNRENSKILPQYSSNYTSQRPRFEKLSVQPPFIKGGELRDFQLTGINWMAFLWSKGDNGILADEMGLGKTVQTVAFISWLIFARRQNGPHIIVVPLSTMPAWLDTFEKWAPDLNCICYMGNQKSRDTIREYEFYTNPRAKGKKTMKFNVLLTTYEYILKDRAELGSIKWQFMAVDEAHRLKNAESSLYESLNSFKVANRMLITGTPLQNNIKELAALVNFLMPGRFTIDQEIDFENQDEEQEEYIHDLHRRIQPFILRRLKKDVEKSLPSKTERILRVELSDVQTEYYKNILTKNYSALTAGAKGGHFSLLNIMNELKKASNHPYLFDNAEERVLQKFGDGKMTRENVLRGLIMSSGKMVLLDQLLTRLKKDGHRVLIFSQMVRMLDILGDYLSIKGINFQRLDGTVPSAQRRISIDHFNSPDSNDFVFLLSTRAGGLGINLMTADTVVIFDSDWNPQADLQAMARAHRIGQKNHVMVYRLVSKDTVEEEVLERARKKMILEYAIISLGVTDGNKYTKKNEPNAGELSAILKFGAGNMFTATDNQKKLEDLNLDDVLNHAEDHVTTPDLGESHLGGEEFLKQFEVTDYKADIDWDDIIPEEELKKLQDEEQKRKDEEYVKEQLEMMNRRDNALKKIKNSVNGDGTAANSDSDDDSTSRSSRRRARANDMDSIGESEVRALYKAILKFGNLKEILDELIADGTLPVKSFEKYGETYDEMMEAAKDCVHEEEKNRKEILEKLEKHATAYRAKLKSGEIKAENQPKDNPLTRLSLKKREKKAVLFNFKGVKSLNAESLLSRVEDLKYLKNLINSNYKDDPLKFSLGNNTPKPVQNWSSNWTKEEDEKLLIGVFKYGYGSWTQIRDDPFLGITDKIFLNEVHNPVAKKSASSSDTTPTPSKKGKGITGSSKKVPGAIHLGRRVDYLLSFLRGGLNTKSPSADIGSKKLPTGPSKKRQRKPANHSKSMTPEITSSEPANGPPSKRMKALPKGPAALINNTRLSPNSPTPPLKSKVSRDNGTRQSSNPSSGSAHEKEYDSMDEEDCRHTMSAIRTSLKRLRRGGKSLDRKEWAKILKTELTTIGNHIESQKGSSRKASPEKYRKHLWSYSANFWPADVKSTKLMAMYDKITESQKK

As for `O=C(NCC1CC1)[C@H]1C[C@H]2OCC[C@H]2N(Cc2ccsc2)C1`, the Percent Effect in assay [1] is -6.05%; in assay [2], -3.9%; in assay [3], -0.139%; in the assay on Trypanosoma cruzi it was -1.85%; in [4], -6.07%; in assay [5] it was 2.38%. The Percent Effect in the assay filed under Homo sapiens was -7.12%; in assay [6] it was -2.63%; in assay [7], 0%; in assay [8], -0.205%.

As to `O=C1CC2(CCCNC2)C(=O)N1Cc1ccc(F)cc1` (stereo not given), the Percent Effect in assay [1] was -2.69%; in [2], 11.7%; in assay [3], -3.81%; in the assay with Trypanosoma cruzi, -5.82%; in assay [4], 2.28%; in assay [5], 6.95%. The Percent Effect in the assay filed under Homo sapiens is 15.5%; in [6], 0.966%; in assay [7] it was -2.5%; in assay [8], -0.664%.

For the compound `COc1ccc(CN2CCN(C(C)=O)CC3(CC(=O)N(C)C3)C2)cc1` (stereo not given), the Percent Effect in assay [1] was -0.72%; in [2] it was 14.3%; in assay [3], 1.28%; in the assay with Trypanosoma cruzi, -0.375%; in assay [4] it was 2.28%; in assay [5] it was 6.44%. Also, the Percent Effect in the assay listed under Homo sapiens was 4.32%; in [6], 12.6%; in [7], 20%; in assay [8], -6.64%.

Consider `COc1ccc2c(c1)OC1(CCN(Cc3ccc(F)cc3)CC1)CC2=O`, for which the Percent Effect in [1] was -2.19%; in assay [2] it was 14.3%; in assay [3], -1.29%; with Trypanosoma cruzi it was 2.63%; in assay [4] it was 2.74%; in assay [5], 9.36%. In addition, the Percent Effect is 24.9% in the assay listed under Homo sapiens, 2.9% in assay [6], 2.5% in assay [7] and -12.1% in assay [8].

On to `CCc1nc(C2CCCN2C(=O)c2nccnc2N)no1` (stereo not given), for which the Percent Effect in assay [1] was -2.75%; in assay [2], -5.13%; in assay [3], -2.27%; in the assay on Trypanosoma cruzi, 8.92%; in assay [4], 0.82%; in [5] it was -4.69%. Moreover, the Percent Effect in the assay listed under Homo sapiens was -2.29%; in assay [6] it was -2.39%; in assay [7] it was 6.02%; in assay [8], -1.91%.

As to `O=C(O)c1ccc2ccc(N3CCN(CC4CC4)CC3)n2c1`, the Percent Effect is -3.4% in [1]; 14.3% in [2]; 1.31% in assay [3]; 3.38% with Trypanosoma cruzi; 2.74% in [4]; 9.7% in assay [5]. The Percent Effect in the assay listed under Homo sapiens was 7.8%; in assay [6], 18.4%; in assay [7], 12.5%; in assay [8] it was -4.22%.

Take `O=C(c1cc[nH]n1)N1CCCC(c2cccc(-n3ccnc3)n2)C1` (stereo not given): the Percent Effect in assay [1] is -1.25%; in assay [2], 12%; in [3], 2.15%; with Trypanosoma cruzi, -1.77%; in assay [4], 4.42%; in assay [5], 8.05%. For the same compound, the Percent Effect in the assay listed under Homo sapiens was 13.7%; in assay [6] it was 5.29%; in assay [7], 12.5%; in [8], -21.6%.

With `CN(C)c1cc(C(=O)N2CCN(S(C)(=O)=O)CC2)ccn1`, the Percent Effect in [1] was -7.92%; in assay [2] it was 10.3%; in assay [3], -9.31%; with Trypanosoma cruzi, -5.35%; in assay [4] it was -2.46%; in assay [5], 6.23%. Also, the Percent Effect in the assay listed under Homo sapiens is 25.7%; in assay [6], 4.31%; in [7], 8.43%; in assay [8], -0.991%.

Regarding `Cc1noc(C2CCN(C(=O)CN(C)c3ccc(Cl)cn3)CC2)n1`, the Percent Effect in assay [1] was -1.77%; in assay [2], 12.8%; in [3], -5.03%; in the assay on Trypanosoma cruzi it was 4.6%; in assay [4] it was 6.56%; in assay [5], 8.11%. Also, the Percent Effect in the assay filed under Homo sapiens was 3.6%; in [6], 8.13%; in assay [7], 20.5%; in assay [8], -1.95%.

Consider `CS(=O)(=O)c1ccccc1C(=O)NCCCN1CCc2ccccc2C1`, for which the Percent Effect was -5.27% in [1]; 18.7% in assay [2]; 2.07% in assay [3]; 7.03% with Trypanosoma cruzi; -0.887% in assay [4]; 17.1% in assay [5]. The Percent Effect in the assay listed under Homo sapiens was -1.14%; in [6] it was 3.68%; in [7], 15.4%; in assay [8], -11.6%.
